An excerpt weighted towards active compounds, which were near 11% of everything screened.
MCF10A rerep: inducers of DNA re-replication in MCF 10A breast cells. MCF 10A DNA re-replication, Hoechst nuclear intensity, 48 h. Potency, µM (doses to about 46.1 µM), hits mostly activators. 350,000 tested, 2.9% active; note: nearly all actives have a fitted effect of over 50% in size
SW480 rereplic: DNA re-replication induction in SW480 cells; SW480 DNA re-replication, Hoechst DNA content imaging, 48 h; Potency, µM (highest dose often 46.1 µM), hits mostly activators; 340,000 tested, 1.8% active; AID 624297; note: nearly all actives have a fitted effect of over 55% in size
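Hoechst fluorescence of nuclei (405 nm excitation, 500-530 nm emission) measured by plate-scanning imager after 48 hr compound exposure at 37 C; re-replication scored as increased number of nuclei with elevated intensity.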
VP16 counter: Gal4-VP16 reporter inhibition counter-screen; 310,000 tested, 3.5% active; Potency, µM (doses to about 53.6 µM), most hits filed as inhibitors; Drosophila S2 Gal4-VP16 UAS-luciferase, luminescence, 20 h;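 note: Gal4-VP16 expression switched on by copper sulfate through the metallothionein promoter; nearly all actives have a fitted effect of over 50% in size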
IL1B secr inh: inhibitors of inflammasome signaling (IL-1 beta secretion); THP-1 LPS/ATP IL-1B secretion, AlphaLISA, 16 h; active compounds read low; activity change, % at 57.5 µM; 360,000 tested, 4.7% active; AID 743279; in the data active = activity change below about -50%; inconclusive = mostly about -30% to -49%
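Secreted IL-1B measured by AlphaLISA bead assay after 16 h compound exposure of THP-1 cells; compounds (final up to 57.5 uM) added 1 h before LPS (250 ng/mL) and ATP (1.25 mM) stimulation; lower signal means less secretion.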
RORgamma inh: inhibitors of mouse ROR gamma transcriptional activity | P51450 | Potency, µM (doses to about 53.6 µM), usual class: inhibitors | Drosophila S2 Gal4-RORgamma UAS-luciferase reporter, 20 h | 310,000 tested, 5.4% active | AID 2551; note: nearly all actives have a fitted effect of over 60% in size
Target sequence (P51450 whole entry, looked up, the tested form may be a part): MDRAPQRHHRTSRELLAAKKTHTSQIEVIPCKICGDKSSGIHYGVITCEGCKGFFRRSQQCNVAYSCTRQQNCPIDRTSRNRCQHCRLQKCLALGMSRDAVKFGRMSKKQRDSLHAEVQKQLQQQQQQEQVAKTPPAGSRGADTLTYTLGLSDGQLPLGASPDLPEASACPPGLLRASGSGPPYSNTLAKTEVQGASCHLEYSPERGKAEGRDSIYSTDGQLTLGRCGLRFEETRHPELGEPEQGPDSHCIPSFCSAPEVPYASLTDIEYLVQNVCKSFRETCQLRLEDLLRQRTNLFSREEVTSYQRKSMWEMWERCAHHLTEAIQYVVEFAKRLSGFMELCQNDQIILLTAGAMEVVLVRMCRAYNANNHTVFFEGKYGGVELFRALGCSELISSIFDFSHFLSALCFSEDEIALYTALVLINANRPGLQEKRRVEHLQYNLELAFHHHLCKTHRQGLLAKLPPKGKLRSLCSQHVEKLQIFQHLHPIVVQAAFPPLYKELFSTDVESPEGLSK
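In this cell-based reporter format, copper sulfate (700 uM final) drives Gal4–ROR gamma fusion expression from a metallothionein promoter in Drosophila Schneider cells; compounds preincubated 1 hr, reporter read after 20 hr at ambient temperature.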
A number is an active result; [ ] = remark or other dose. Unless noted, calls come from the whole dose curve; as a rule, active = well fitted curve in the direction sought with a large enough effect; inconclusive = small, poorly fitted or top-dose-only effect, or another doubt; inactive = no such curve, though single readings can be large; an effect the other way counts as inactive or inconclusive.

What do the screens show for `O=S(=O)(NCc1ccncc1)c1ccc(S(=O)(=O)NCC2CCCO2)cc1` (centres undefined)?
MCF10A rerep: 6.51µM; SW480 rereplic: inactive; VP16 counter: inconclusive; IL1B secr inh: inactive; RORgamma inh: inactive

What do the screens show for `COc1cc(NC(=S)N2CCN(C(c3ccccc3)c3ccccc3)CC2)cc(OC)c1`?
MCF10A rerep: inactive; SW480 rereplic: inactive; VP16 counter: inactive[0.365 µM]; IL1B secr inh: inconclusive; RORgamma inh: 4.47µM

How did Cn1c(C=O)c(-c2ccc3c(c2)OCCO3)c2ccccc21 do in these assays?
MCF10A rerep: 16.4µM; SW480 rereplic: inactive; IL1B secr inh: inactive

Results for Cc1sc2ncnc(N3CCN(c4ncccn4)CC3)c2c1C ?
MCF10A rerep: inconclusive; SW480 rereplic: inactive; VP16 counter: inactive; IL1B secr inh: inconclusive; RORgamma inh: inactive

What do the screens show for `CC(C)Cn1c(-c2csc3ccccc23)n[nH]c1=S`?
MCF10A rerep: inactive; SW480 rereplic: inactive; VP16 counter: 6.31µM; IL1B secr inh: inactive; RORgamma inh: 1.12µM

What do the screens show for `COc1ccc(Nc2nc(C)c(-c3ccccc3)s2)cc1`?
MCF10A rerep: inconclusive; VP16 counter: inconclusive; IL1B secr inh: inactive; RORgamma inh: 11.2µM

Results for O=C(Cn1c(=O)cnc2ccccc21)N1CCN(S(=O)(=O)c2cccc([N+](=O)[O-])c2)CC1 ?
MCF10A rerep: inactive; SW480 rereplic: inactive; IL1B secr inh: inactive

Results for COC(=O)C1=C(C)NC(=O)/C1=C\c1cc(C)n(-c2ccccc2F)c1C ?
MCF10A rerep: inactive; SW480 rereplic: inactive; VP16 counter: inactive; IL1B secr inh: -113.7; RORgamma inh: inactive

How did COCCN(Cc1ccccc1)C(=S)Nc1ccc(Cl)cc1 do in these assays?
MCF10A rerep: inactive; SW480 rereplic: inactive; VP16 counter: inactive[10 µM]; IL1B secr inh: inactive; RORgamma inh: 7.1µM

How did CC(C)c1ccc(/C=C(\c2nc3ccccc3[nH]2)S(=O)(=O)c2ccccc2)cc1 do in these assays?
MCF10A rerep: 2.59µM; SW480 rereplic: 11.6µM; VP16 counter: inconclusive; IL1B secr inh: -103.3; RORgamma inh: inconclusive

How did COc1ccc(C(C)=O)cc1CN1C(=O)C(C)ON=C1c1cccc(C(F)(F)F)c1 (centres undefined) do in these assays?
IL1B secr inh: inactive

Results for N#Cc1ccccc1NC(=S)NC(=O)C1CCC1 ?
MCF10A rerep: inactive; SW480 rereplic: inactive; VP16 counter: inactive; IL1B secr inh: inactive; RORgamma inh: inconclusive

Results for Nc1cccc(Nc2nc(OC(C(F)(F)F)C(F)(F)F)nc(OC(C(F)(F)F)C(F)(F)F)n2)c1 ?
MCF10A rerep: inconclusive; SW480 rereplic: inactive[9.22 µM]; VP16 counter: inactive; IL1B secr inh: -89; RORgamma inh: inconclusive

What do the screens show for `CCOc1ccc(NC(=O)C(Cc2ccccc2)N2C(=O)c3cccc4cccc(c34)C2=O)cc1` (centres undefined)?
MCF10A rerep: 8.2µM; SW480 rereplic: 9.2µM; VP16 counter: inconclusive; IL1B secr inh: inactive; RORgamma inh: inactive

How did O=c1cc(CN2CCN(S(=O)(=O)c3cccc(Cl)c3)CC2)c2ccc(O)cc2o1 do in these assays?
MCF10A rerep: inactive; SW480 rereplic: inactive; IL1B secr inh: inactive

How did CC1(C)CC(=O)C=C(c2ccc(Oc3ccccc3)cc2)C1 do in these assays?
MCF10A rerep: inactive; SW480 rereplic: inactive; IL1B secr inh: inconclusive

Results for Cc1cnc(NC(=O)c2ccc(OCC3CCCO3)cc2)s1 (centres undefined) ?
MCF10A rerep: inactive; SW480 rereplic: inactive; VP16 counter: inconclusive; IL1B secr inh: inactive; RORgamma inh: 7.94µM

How did CCOc1ccc(OCc2cccc(C(=O)N3CCCC3)c2)cc1 do in these assays?
MCF10A rerep: inactive; SW480 rereplic: inactive; VP16 counter: inactive; IL1B secr inh: inconclusive; RORgamma inh: inconclusive

Results for Cc1ccc(C2CC(c3ccc(NS(C)(=O)=O)cc3)=NN2C(=O)c2ccco2)cc1 (centres undefined) ?
MCF10A rerep: inactive; SW480 rereplic: inactive; VP16 counter: inactive; IL1B secr inh: inactive; RORgamma inh: inactive

How did COc1cc(C=O)ccc1Oc1ccc(S(=O)(=O)N2CCOCC2)cc1[N+](=O)[O-] do in these assays?
MCF10A rerep: inactive; SW480 rereplic: inactive; IL1B secr inh: -57.2

How did O=C(N/N=C/c1ccc2ncccc2c1)c1cc(-c2cccs2)nc2ccccc12 do in these assays?
MCF10A rerep: 5.8µM; SW480 rereplic: inactive; VP16 counter: inactive; IL1B secr inh: inactive; RORgamma inh: inactive

What do the screens show for `CCOC(=O)/C(=N\Nc1ncnc2ccccc12)c1ccc(OC)cc1`?
MCF10A rerep: inactive; SW480 rereplic: inactive; VP16 counter: 14.1µM; IL1B secr inh: inactive; RORgamma inh: 7.08µM

Results for CCOc1ccc2nc(N/C(N)=N/S(C)(=O)=O)nc(C)c2c1 ?
MCF10A rerep: inactive; SW480 rereplic: inactive; VP16 counter: inactive; IL1B secr inh: inconclusive; RORgamma inh: inactive

How did CC/C=C\C[C@H]1C(=O)CC[C@@H]1CC(=O)O do in these assays?
VP16 counter: inactive; RORgamma inh: inactive

Results for CCC(C)CN1C(=O)CN(S(C)(=O)=O)CC1(C)C(=O)Nc1c(C)cccc1C (centres undefined) ?
IL1B secr inh: inactive

Results for Cc1cccc(N2CCN(C(=O)COc3ccc4c(c3)CCC4)CC2C)c1 (centres undefined) ?
MCF10A rerep: inconclusive; SW480 rereplic: inactive; IL1B secr inh: inactive

Results for COc1ccc(N(CC(=O)Nc2cccnc2)S(=O)(=O)c2ccccc2)cc1OC ?
MCF10A rerep: inactive; SW480 rereplic: inactive; VP16 counter: inactive; IL1B secr inh: inactive; RORgamma inh: inactive

How did COc1ccc(C2=Nn3c(nnc3-c3ccccc3OC)SC2)cc1OC1CCOC1 (centres undefined) do in these assays?
MCF10A rerep: 1.3µM; SW480 rereplic: 1µM

How did CCCCCCC(O)C/C=C/CCCCCCCC(=O)O (centres undefined) do in these assays?
MCF10A rerep: inconclusive; SW480 rereplic: inactive; VP16 counter: inactive; RORgamma inh: inactive

How did COCCn1c(=O)c(-c2cccc(C#N)c2)nc2cnc(N3CCOCC3)nc21 do in these assays?
VP16 counter: inactive; RORgamma inh: inactive

What do the screens show for `O=c1cc(-c2ccccc2)oc2cc(O[C@@H]3O[C@H](CO)[C@@H](O)[C@H](O)[C@H]3O)c(O)c(O)c12`?
VP16 counter: inactive; RORgamma inh: inactive

How did Clc1ccc(OCc2nc3ccccc3[nH]2)cc1 do in these assays?
MCF10A rerep: inactive; SW480 rereplic: inactive; VP16 counter: inactive; IL1B secr inh: -51.4; RORgamma inh: inconclusive

How did COc1ccc(CN2C(=O)C(CC(=O)NCc3cccs3)CC(C(=O)N(C(C)C)C(C)C)=C2C)cc1 (centres undefined) do in these assays?
IL1B secr inh: inactive

Compound activity (PubChem BioAssay)
